Results as given in PubChem BioAssay (NCI).
About 79,000 compounds went through this panel and 15% of them were active in at least one assay; those are over-represented in the sample as a whole. Cut-off read from the data, not from the text of the source: active = growth inhibition above about 70%; inactive = the rest.

Experiments:
[1] = NCI Yeast Anticancer Drug Screen. Data for the rad50 strain (AID 155);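 note: 0% = growth of vehicle-only cultures of the same strain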; details: S. cerevisiae rad50 strain growth inhibition; at 50.0 µM; stronger effect = higher value
Outline: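 Relative growth inhibition (compound vs vehicle) was measured in yeast with a defined repair-gene alteration.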

[2] = NCI Yeast Anticancer Drug Screen. Data for the mec2-1 strain (AID 157); details: S. cerevisiae mec2-1 strain, at 50.0 µM, stronger effect = higher value
Outline: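 Each compound was tested on mec2-1 yeast, a strain altered in DNA damage repair or cell cycle control. Growth inhibition is reported relative to vehicle.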

[3] = NCI Yeast Anticancer Drug Screen. Data for the sgs1 mgt1 strain (AID 161);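 note: 0% = growth of cultures given vehicle only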; details: S. cerevisiae sgs1 mgt1 strain, at 50.0 µM, stronger effect = higher value
Outline: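 Mutant yeast exposed to compound; growth scored against vehicle-only wells.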

[4] = NCI Yeast Anticancer Drug Screen. Data for the cln2 rad14 strain (AID 165);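 note: 0% = growth equal to vehicle treated cultures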; details: S. cerevisiae cln2 rad14 strain, at 50.0 µM, stronger effect = higher value
Outline: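 Test compounds were added to cln2 rad14 yeast cultures; inhibition of growth was then determined by comparison with vehicle treatment.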

[5] = NCI Yeast Anticancer Drug Screen. Data for the bub3 strain (AID 167); details: S. cerevisiae bub3 mutant strain, at 50.0 µM, stronger effect = higher value
Outline: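 Screening used yeast with an engineered genetic alteration affecting cell cycle control. Compound-exposed cultures were compared with vehicle cultures, and reduced growth was taken as inhibition.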

[6] = NCI Yeast Anticancer Drug Screen. Data for the mlh1 rad18 strain (AID 175); details: S. cerevisiae mlh1 rad18 strain growth inhibition; at 50.0 µM; stronger effect = higher value
Outline: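 Inhibition values reflect reduced growth of mutant yeast versus vehicle-treated controls following compound exposure; the mutations affect DNA damage repair.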

Measured: growth inhibition

CC(=O)Oc1ccc(OC(C)=O)c2cc3c(cc12)C(=O)C(C)=C(C)C3=O
inactive: [1] 0.4% | [2] 2.35% | [3] 1.1% | [4] -7.05% | [5] 3.35% | [6] 4.85%

C=CCc1ccc(O)c(OC)c1
inactive: [1] 36% | [2] -3.25% | [3] -10.4% | [4] 9.7% | [5] 26.4% | [6] 25%

CCOC(=O)c1cc(Cl)nc(Cl)c1
inactive: [1] 6.95% | [2] -16.6% | [3] -1.8% | [4] -3.15% | [5] 4.5% | [6] -10.4%

C[N+]1(CCc2ccccc2)CCOCC1
inactive: [1] -13.6% | [2] 3.9% | [3] 0.8% | [4] -38% | [5] 1.5% | [6] 2.8%

O=C(CN1C(=O)c2ccccc2C1=O)C(O)CN1C(=O)c2ccccc2C1=O (centres undefined)
inactive: [1] 2.5% | [2] 0.6% | [3] 2.05% | [4] 27.9% | [5] 11.4% | [6] 14.6%

CCCCCCCCCCCC(=O)OCc1ccccc1
inactive: [1] -3.9% | [2] 17.8% | [3] 3.1% | [4] 18.2% | [5] -3.5% | [6] 25.8%

NCc1cnccn1
inactive: [1] -7.05% | [2] 10.6% | [3] -4.65% | [4] 8.45% | [5] 1.1% | [6] -1.85%

Cc1ccc(C(=O)Cc2nc3c([nH]c2=O)c(C)nn3-c2ccccc2)c(C)c1
inactive: [1] 2.6% | [2] -27.5% | [3] 2.55% | [4] 12.7% | [5] -0.85% | [6] 4.7%

CCCNC(=S)/N=C\c1c(O)c2ccccc2oc1=O
inactive: [1] -38.8% | [2] -56.8% | [3] -35% | [4] -0.45% | [5] -0.2% | [6] -5.4%

O=C(Nc1ccc(Cl)cc1)/C(Cc1cccc[n+]1[O-])=N\Nc1ccc([N+](=O)[O-])cc1[N+](=O)[O-]
inactive: [1] -19.4% | [2] -17% | [3] -6.2% | [4] -7.15% | [5] -26.6% | [6] -20.2%

O=[N+]([O-])c1ccc2nc[nH]c2c1
inactive: [1] 48.8% | [2] 4.9% | [3] -6.4% | [4] 25.5% | [5] -0.2% | [6] 43.1%

CSC(=S)n1nc(-c2ccccc2)c(N=Nc2ccccc2[N+](=O)[O-])c1-c1ccccc1
inactive: [1] 31.6% | [2] 12.5% | [3] 20.2% | [4] -30.9% | [5] 18.6% | [6] 29.9%

CCCCCCCCCCCCCCCCSCCOC(=O)C1C2CCC(O2)C1C(=O)O (centres undefined)
inactive: [1] 55.9% | [2] -18.4% | [3] 10.4% | [4] 13.9% | [5] 30.2% | [6] 37.6%

Nn1c(Cc2ccccc2)n[nH]c1=O
inactive: [1] 10.2% | [2] -13.3% | [3] 12.2% | [4] 6.55% | [5] -9.4% | [6] -14.2%

CCOC(=O)Cc1ccc(-c2csc(Nc3ccc(Cl)cc3)n2)cc1
inactive: [1] 49.9% | [2] 22.4% | [3] 35% | [4] 24.2% | [5] 24.8% | [6] 48.9%

CC(=O)NCC(=O)O
inactive: [1] 3.7% | [2] -8.75% | [3] -35.1% | [4] -7.1% | [5] -9.6% | [6] -10.1%

CC1CC2=C(C1)C(C1(C)C(=O)CC3C(C1=O)C3(C)C)C(C)C2=O (centres undefined)
inactive: [1] 2.3% | [2] -24.6% | [3] 5.5% | [4] 3.3% | [5] 4.6% | [6] -44.6%

CC1=NNC(=O)CC1C(O)c1ccc(F)cc1 (centres undefined)
inactive: [1] -33.5% | [2] 1.4% | [3] -10.1% | [4] -2.35% | [5] 0% | [6] -1.85%

N#CCN1C(=O)c2ccccc2C1=O
inactive: [1] 6% | [2] -2.85% | [3] 1.45% | [4] 2.15% | [5] 3.15% | [6] -15.8%

CCOC(=O)c1c(-c2ccc([N+](=O)[O-])cc2)c(/C=N\O)n(-c2ccccc2)c1C
inactive: [1] 1.45% | [2] 6.7% | [3] 3.3% | [4] -17% | [5] -1.95% | [6] 20%

COc1ccc(C#N)c(-c2ccccc2)c1
inactive: [1] -11.2% | [2] -13.2% | [3] 17.5% | [4] 3.05% | [5] -6.25% | [6] -12.3%

CCC(=O)C(C)C1(C(=O)OC)NC(=S)NC(=O)C1C#N (centres undefined)
inactive: [1] 5.4% | [2] -4.75% | [3] -15.8% | [4] -6.4% | [5] -22.1% | [6] -6.1%

CCCC(CC/C(C)=N/NC(N)=O)[N+](=O)[O-] (centres undefined)
inactive: [1] -20.1% | [2] -9.25% | [3] 0.05% | [4] -9.55% | [5] 4.75% | [6] 8.5%

CCOC(=O)C(C)Oc1ccc(Cn2ccnn2)cc1 (centres undefined)
inactive: [1] -20.1% | [2] -1.25% | [3] 15.9% | [4] -4.05% | [5] 3.1% | [6] 6.25%

CCN(CC)CCC(=O)c1ccc(C)cc1
inactive: [1] -37.4% | [2] -46.8% | [3] -26.1% | [4] 11.2% | [5] 0.5% | [6] -23.1%

BrCc1cccc2cccc(CBr)c12
inactive: [1] -5.35% | [2] 17.4% | [3] 10.4% | [4] -10.5% | [5] 9.05% | [6] 2.65%

c1cc2c([nH]1)CCCC2
inactive: [1] 12.5% | [2] 14.3% | [3] 2.45% | [4] 21.1% | [5] 23.6% | [6] 13.9%

CCCCNc1nc2c(=O)n(C)c(=O)n(C)c2s1
inactive: [1] -6.3% | [2] -0.6% | [3] -3.1% | [4] -17.4% | [5] -5.9% | [6] 9.75%

Cc1nnnn1C12CC3CC(CC(C3)C1)C2
inactive: [1] 11.7% | [2] 5.7% | [3] -5.75% | [4] -14.3% | [5] -15.7% | [6] 15.1%

CCOC(=O)\C(C#N)=C/C=C(C)/C(C)=C/Nc1ccc([N+](=O)[O-])cc1[N+](=O)[O-]
inactive: [1] 10.9% | [2] 7.85% | [3] -18.4% | [4] -5.2% | [5] 0.8% | [6] 22.6%

Brc1cc(Br)c(Br)cc1Br
inactive: [1] 6.1% | [2] 5.7% | [3] 8.6% | [4] 13.8% | [5] -3.65% | [6] 12.3%

COc1ccccc1NC(=O)CC(=O)n1nc(C)c(N=Nc2ccccc2F)c1C
inactive: [1] -41.6% | [2] 1.45% | [3] -28.2% | [4] 6.8% | [5] -31.9% | [6] -30.3%

CC1CN(c2ccccc2)NC1=O (centres undefined)
inactive: [1] 0.4% | [2] -32.7% | [3] 0.05% | [4] 27.1% | [5] -19.6% | [6] -7.55%

CCN(CC)CCN=C1Nc2ccccc2N(O)N1
inactive: [1] 0.55% | [2] -1.5% | [3] 11.6% | [4] -23.3% | [5] 12.6% | [6] -2.95%

O=c1[nH]ncc(N/N=C(/C=C/c2ccc(C/C(=N/Nc3cn[nH]c(=O)c3Cl)c3ccccc3)cc2)c2ccccc2)c1Cl
inactive: [1] 30.1% | [2] 8.8% | [3] 33.2% | [4] -15.6% | [5] 9.65% | [6] 4%

C=CCNC(=S)/N=C/C(C(=O)Nc1ccccc1)=C(/C)O
inactive: [1] -55.6% | [2] -18.1% | [3] -41.2% | [4] -27.2% | [5] -50.9% | [6] -20.6%

CCC1(CC)C(=O)N=C(c2ccccc2)N1C
inactive: [1] -5.55% | [2] -5.75% | [3] 8.15% | [4] -16% | [5] -2.3% | [6] -10.7%

CC(=O)[C@H]1CC[C@H]2[C@@H]3CC=C4C=CCC[C@@H]4[C@H]3CC[C@]12C
inactive: [1] -14.1% | [2] 20.1% | [3] 22.9% | [4] -52% | [5] 18.8% | [6] 24.4%

Oc1ccccc1CN=Cc1ccccc1
inactive: [1] 7.45% | [2] 4.1% | [3] -4.25% | [4] -0.5% | [5] -27.2% | [6] 4.85%
